# From PubChem BioAssay AID1439 (NMMLSC, 2008)
# In all, about 220,000 compounds went through this assay and about 770 (0.35%) were called active. Not shown: some 15% with an inconclusive outcome. The list comes from a sample in which actives are over-represented; it also holds similar structures and randomly drawn compounds. Values without a mark were called inactive. No stated cut-off is given here; in the data, active means binding response below about 49% or above about 150%; inconclusive means no clear call, values can overlap the other calls; inactive means in between.
# Biological target: Guanine nucleotide-binding protein G(o) subunit alpha (Homo sapiens) (UniProt P09471)
# Assay: RGS7-Galphao binding modulators, primary screen, biochemical, multiplexed bead flow cytometry (AID 1439);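 further: fluorescent Galphao held in activated GDP-AlF4 state binding bead-coupled RGS7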
# Conditions: at 10 µM, actives lie on both sides
# Sequence of Guanine nucleotide-binding protein G(o) subunit alpha (Homo sapiens) (P09471 whole entry, looked up): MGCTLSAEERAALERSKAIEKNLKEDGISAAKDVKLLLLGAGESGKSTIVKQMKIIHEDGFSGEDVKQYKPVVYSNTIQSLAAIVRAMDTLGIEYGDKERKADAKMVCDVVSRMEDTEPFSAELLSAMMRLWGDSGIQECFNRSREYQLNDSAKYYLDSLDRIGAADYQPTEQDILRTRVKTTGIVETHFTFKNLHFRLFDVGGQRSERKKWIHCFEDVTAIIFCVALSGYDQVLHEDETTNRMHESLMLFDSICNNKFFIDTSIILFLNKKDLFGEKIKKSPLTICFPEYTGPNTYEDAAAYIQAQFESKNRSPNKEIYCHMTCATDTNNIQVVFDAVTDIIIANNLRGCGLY
row,Compound,binding response (% of control)
1,C=CCn1c(Cn2nnc3ccccc32)nnc1SCC(=O)N/N=C/c1cc(Br)cc(OC)c1O,-19.4% [inhibitor] (active)
2,CC(C)CC(=O)N1CCC(O)(CS(=O)(=O)Cc2ccccc2)CC1,103%
3,CCOc1cc(C(=O)N2CCc3cc(OC)c(OC)cc3C2)ccc1OC(F)F,159% (active)
4,COc1ccc(OC)c(/C=N/NC(=O)CSc2nnc(C)n2-c2ccccc2)c1,105%
5,CCOc1ccccc1NC(=O)CCN1CCN(S(=O)(=O)c2ccc(OC)cc2)CC1,100%
6,COc1ccc2oc(=O)c(C(=O)N3CCCC3)cc2c1,101%
7,Cn1c(=NC(=O)C2CC2)sc2cc(F)cc(F)c21,95.6%
8,CCCCOC(=O)Cn1c(=N)n(CCN(CC)CC)c2ccccc21,165% (active)
9,O=C(CCN1CCN(C/C=C/c2ccccc2)CC1)Nc1cccc(F)c1,101%
10,COc1ccc(C(=O)CSc2nc(C)cc(C)n2)cc1[N+](=O)[O-],103%
11,O=C(CSc1nnc(-c2cccs2)n1Cc1ccccc1)N1CCc2ccccc2C1,102%
12,O=C(CCn1ccc([N+](=O)[O-])n1)Nc1nccs1,97.4%
13,NC(=O)c1ccc(CN2CCC(Cc3ccccc3)CC2)cc1,99.1%
14,Cc1nc2ccccc2c(C)c1C(=O)c1ccc(F)cc1,97.5%
15,CCOCCCNCc1ccc(OCc2ccc(F)cc2)c(OC)c1,103%
16,O=C(Nc1cccc(Cl)c1N1CCOCC1)c1ccc2c(c1)OCCO2,108%
17,Cc1ccc(N=Nc2c(C)[nH]n(-c3ccccc3)c2=O)cc1,100%
18,O=C(Nc1ccccc1)c1cccnc1Nc1ccccc1,99.9%
19,O=S(=O)(c1ccc(-c2ccccc2)cc1)N1CCCC1,106%
20,CN1CCN(Cc2c(O)ccc3c2oc(=O)c2ccccc23)CC1,99.2%

row,Compound,binding response (% of control)
1,O=C(NCCCN1CCOCC1)c1ccc([N+](=O)[O-])cc1[N+](=O)[O-],101%
2,Cc1c(-c2cccc(Cl)c2)nc2ccccc2c1C(=O)OCC(=O)N(C)C1CCS(=O)(=O)C1 (centres undefined),97%
3,O=C(CN1CCN(c2ccc(Cl)cc2)CC1)N1CCCC1,102%
4,Cc1ccc(S(=O)(=O)N(C)CC(=O)NC2CCCC2)cc1,98.3%
5,Cc1c(NC(=S)NC(=O)CCc2ccccc2)c(=O)n(-c2ccccc2)n1C,103%
6,COCCCN1C(=O)C(=O)/C(=C(/O)c2ccc3c(c2)CC(C)O3)C1c1cccnc1 (centres undefined),93.5%
7,O=C(OCC(=O)N1CCOCC1)c1ccc(N2CCOCC2)c([N+](=O)[O-])c1,102%
8,COc1ccc(/C(O)=C2\C(=O)C(=O)N(Cc3ccco3)C2c2ccc(OC)cc2OC)cc1 (centres undefined),98.7%
9,O=C(Nc1cccc(F)c1)c1coc(=O)c(Br)c1,45.3% [inhibitor] (active)
10,CCN(CC)CCOc1ccc2c(c1)C(=NNC(=O)c1ccccn1)c1cc(OCCN(CC)CC)ccc1-2,216% (active)
11,CCOC(=O)c1nc(C)n(-c2ccc(Cl)cc2Cl)n1,102%
12,Cc1c(C(=O)Nc2ccccc2Cl)oc2ccc(S(=O)(=O)N3CCC4(CC3)OCCO4)cc12,103%
13,N#Cc1nc(Cc2ccccc2)oc1NCCc1ccccc1,102%
14,OCCC1CN(Cc2ccccc2-c2ccco2)CCN1Cc1ccsc1 (centres undefined),95.9%
15,COc1cc2c(cc1OC)CN(C(=O)c1ccc(S(=O)(=O)N3CCCCCC3)cc1)CC2,89.7%
16,COC(=O)c1ccccc1OCC(=O)N1CCN(c2ccc(Cl)cc2)CC1,290% (active)
17,N/C(=N/O)c1cccn1Cc1ccccc1[N+](=O)[O-],99.3%
18,Cc1c(CN2CCC(C)CC2)c(=O)n(-c2ccccc2)n1C,97%
19,COc1cc(CCC(=O)OCC(=O)Nc2cccc(S(N)(=O)=O)c2)cc(OC)c1OC,91.7%
20,NC(=O)CSc1c[nH]c2ccccc12,25.2% [inhibitor] (active)

row,Compound,binding response (% of control)
1,CCOC(=O)c1[nH]cnc1C(=O)Nc1ccccc1C,100%
2,O=[N+]([O-])c1ccc2c(c1)C(N1CCOCC1)/C(=C/C1(O)CCCCC1)O2 (centres undefined),100%
3,CCOc1ccc(S(=O)(=O)Nc2nccs2)cc1,101%
4,Clc1ccc(C2CC(c3cccs3)n3ncnc3N2)cc1Cl (centres undefined),99.3%
5,CCOC(=O)C1C(c2ccc(Cl)cc2)NC(=S)NC1(O)C(F)(F)F (centres undefined),103%
6,CCC(=O)OCCNc1nc(-c2ccccc2)nc2ccccc12,110%
7,CC(OC(=O)c1ccc2ccccc2n1)C(=O)c1ccccc1 (centres undefined),104%
8,CC(=O)NC1C(OCc2ccccc2)OC(COC(C)=O)C(OC(C)=O)C1OC(C)=O (centres undefined),99.5%
9,CC(Nc1nc(N2CCOCC2)nc2ccccc12)c1ccccc1 (centres undefined),103%
10,Cc1cc(C)n(CC(O)CN(c2ccccc2)S(=O)(=O)c2ccc3ccccc3c2)n1 (centres undefined),1.45% [inhibitor] (active)
11,CN(C)C(=O)CSc1n[nH]c(-c2ccco2)n1,107%
12,COc1ccc(C2=NOC(COC(=O)c3ccc4ccccc4n3)C2)cc1 (centres undefined),97%
13,Cn1c(CCN2CCCCCC2)nc2cc(NC(=O)Nc3ccccc3)ccc21,106%
14,COc1cc(OC)nc(NC(=O)CCl)n1,100%
15,CC(=O)Nc1ccc(/C=N/NC(=O)c2cccs2)cc1,99.9%
16,Cc1cc2nc(C)n(CCCNC(=O)Nc3ccccc3)c2cc1C,180% (active)
17,Cc1ccc(N2C(=O)C(Cc3ccccc3)NC2=S)cc1 (centres undefined),99%
18,Cc1cc(C2=NNC(=Nc3ccc(S(=O)(=O)N4CCOCC4)cc3)SC2)c(C)n1CC1CCCO1 (centres undefined),104%
19,CC(=O)N1CCc2cc(Br)cc(S(=O)(=O)CCC(=O)Nc3c(C)n(C)n(-c4ccccc4)c3=O)c21,98.9%
